# According to PubChem BioAssay AID2098 (Broad Institute, 2009):
# Out of some 300,000 compounds screened, about 2,300 (0.77%) were called active.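 How the source made its calls: active means more than half of replicate wells show activity change below -50%, luminescence cut by over half; inconclusive means some wells, but at most half, below -50%; inactive means no replicate well below -50%.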 Many of the other results were omitted from the sample, so actives are more common in it than they were.
# Assay: blocking HSF1-driven luciferase expression – cell-based, NIH3T3, luminescence, primary screen (AID 2098);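 further: luciferase reports HSF-1 transcriptional activity via heat shock element; 0% = median of DMSO wells and -100% = zero luminescence signal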
# Conditions: NIH3T3-HGL HSE-luciferase, MG132-induced, luminescence 8 h; active compounds read low; screened at 7.5 µM (by protocol)
row,SMILES,"activity change, negative = inhibition"
1,COc1cccc(CCNC(=O)COc2cccc3c2OC(C)(C)C3)c1,-0.825% (inactive)
2,COC(=O)c1nc2n(n1)C(c1ccc([N+](=O)[O-])cc1)C(C(=O)Nc1ccc(Cl)cc1)=C(C)N2 (stereo not drawn),-14.3% (inactive)
3,Cc1cc2ccccc2n1CCC(=O)O,-0.843% (inactive)
4,Cc1cc(Cl)ccc1NC(=S)N1CCC(C(N)=O)(N2CCCCC2)CC1,1.76% (inactive)
5,CC1CCCCC1NC(=O)c1cc(=O)[nH]c2ccccc12 (stereo not drawn),-3.75% (inactive)
6,CCn1ccnc1CN(C)C(=O)c1cc(COc2ccc(-n3cncn3)cc2)on1,-9.56% (inactive)
7,O=C(NCC1(N2CCCCC2)CCCCC1)c1ccc(NS(=O)(=O)c2ccc(F)cc2)cc1,-3.19% (inactive)
8,O=C(O)c1cccc(NC(=O)c2cc(-c3cccc(Cl)c3)nc3ccccc23)c1,-10.6% (inactive)
9,CCOc1ccc(OCc2cccc(C(=O)N(CC)CC)c2)cc1,-51.8% (active)
10,COc1ccccc1Cc1nc(-c2ccc(C)cc2)no1,12% (inactive)
11,O=C(CSc1nn(-c2ccc(F)cc2)c(=S)s1)NC1CCS(=O)(=O)C1 (stereo not drawn),2.24% (inactive)
12,CCCNC(=S)N1CCCC(c2nc3ccccc3[nH]2)C1 (stereo not drawn),-82% (active)
13,COc1ccc(S(=O)(=O)NC(C)C(=O)Nc2cccc([N+](=O)[O-])c2)cc1 (stereo not drawn),-3.53% (inactive)
14,Cc1ccn2c(=O)c(NC(=O)c3cccc4ccccc34)c(C)nc2c1,-1.23% (inactive)
15,COC(=O)CCCC1=CC2=C(c3ccccc3)C(=O)C(C)(OC(=O)C3CCCC3)C(=O)C2=CN1c1ccc(OC)cc1 (stereo not drawn),-88.7% (active)
16,CCOC(=O)c1c(C)[nH]c2c1-c1ccccc1C(=O)C2=O,-91.5% (active)
17,CCN(CC)c1ccc(NC(=O)c2ccc(=O)[nH]c2)cc1S(=O)(=O)Nc1ccc(OC)cc1,2.04% (inactive)
18,COc1cccc(CNc2nc(C(F)(F)F)nc3ccccc23)c1,0.989% (inactive)
19,CCOc1ccc(NCCC(=O)c2ccc3c(c2)OCO3)cc1,-1.61% (inactive)
20,CCOC(=O)c1c(C)[nH]c(C)c1S(=O)(=O)N(C)CC(=O)Nc1ccccc1C,4.41% (inactive)
21,COc1ccc(Nc2ncnc3sc(-c4ccccc4)cc23)c(OC)c1,-2.06% (inactive)
22,CCC(=O)N1c2ccccc2NC2=C(C(=O)CCC2)C1c1ccco1 (stereo not drawn),-0.999% (inactive)
23,COc1ccc(CNC(=O)C2CCCC2)cc1,-0.797% (inactive)
24,CCCOc1ccc(C(=O)CCC(=O)OC(C)C(=O)Nc2ccc(NC(C)=O)cc2)cc1 (stereo not drawn),11.7% (inactive)
25,COc1ccc2oc(C(=O)OCC(=O)N(CC(C)C)c3c(N)n(Cc4ccccc4)c(=O)[nH]c3=O)c(C)c2c1,1.6% (inactive)
26,Cc1ccc(OCC(=O)c2cc(C)n(Cc3ccco3)c2C)c([N+](=O)[O-])n1,-39.8% (inactive)
27,Cc1cc(C(=O)CCC(=O)NNC(=O)c2ccccc2O)c(C)s1,1.38% (inactive)

row,SMILES,"activity change, negative = inhibition"
1,CCOc1cc(C(=O)Nc2ncccn2)cc(OCC)c1OCC,-4.41% (inactive)
2,CCOc1ccccc1NC(=O)c1cccnc1,-2.44% (inactive)
3,CC(C)c1ccc(NC(=O)C2CCCN(S(=O)(=O)c3cccnc3)C2)cc1 (stereo not drawn),-2.05% (inactive)
4,COc1cc(Cl)ccc1OCc1cc(C(=O)N(C)CCc2c(C)n[nH]c2C)no1,11.4% (inactive)
5,COc1ccc(C2=NN(c3nc4ccccc4s3)C(=O)C2)cc1,1.26% (inactive)
6,CC(=O)O[C@H]1CC[C@@]2(C)[C@@H](CC[C@@H]3[C@@H]2CC[C@]2(C)[C@@H](C(C)(C)O)C[C@@H]32)C1,-1.58% (inactive)
7,O=C(COC(=O)c1ccc(S(=O)(=O)Nc2ccccc2)cc1)NCC1CCCO1 (stereo not drawn),-11.9% (inactive)
8,S=C(NCCc1ccccc1)NCC1CCCO1 (stereo not drawn),14% (inactive)
9,CCn1ccnc1CN(C)C(=O)c1cc(COc2ccc(Cl)cc2OC)on1,-51.9% (active)
10,COC(=O)c1nc(NC(=O)c2ccc(Cl)cc2)n[nH]1,-3.56% (inactive)
11,Cn1c(-c2sccc2OCc2cccc(C(F)(F)F)c2)n[nH]c1=S,-82.6% (active)
12,COc1cc(OC)c(C(=O)NC2CCCCCC2)cc1OC,2.19% (inactive)
13,O=C(NC1CCCCC1)c1ccc(-c2ccc(Cl)cc2)o1,43.4% (inactive)
14,COc1ccc(CC(=O)OC(C)C(=O)Nc2ccc(S(N)(=O)=O)cc2)cc1 (stereo not drawn),-3.68% (inactive)
15,Cc1sc2nc(CSCC(=O)NC3CCCCC3)[nH]c(=O)c2c1C,16.5% (inactive)
16,O=C(COc1ccccc1)Nc1cc2c3c(c1)CC(=O)N3CCC2,2.82% (inactive)
17,CC1CCN(CC(=O)Nc2nccs2)CC1,-53.5% (active)
18,CC1(c2ccc(Cl)cc2Cl)NC(=O)N(CC(=O)Nc2cccnc2Cl)C1=O (stereo not drawn),1.88% (inactive)
19,CC(=O)Nc1cccc(C(=O)OCC(=O)c2ccc3c(c2)OCO3)c1,-8.13% (inactive)
20,CN1CCN(c2cc(=O)n(-c3ccc(Cl)cc3)c(=O)[nH]2)CC1,-10.9% (inactive)
21,Cc1cccc(C(=O)Nc2ccccc2N2CCN(c3ccc(F)cc3)CC2)c1,-1.05% (inactive)
22,COC(=O)/C=C\C(=O)Nc1cccc([N+](=O)[O-])c1,-76.8% (active)
23,Cc1cccc(C(=O)NC(=S)N2CCN(c3ccc([N+](=O)[O-])cc3)CC2)c1,-62.5% (active)
24,CS(=O)(=O)c1ccc(Cl)c(NC(=O)COC(=O)c2ncc(Cl)c(Cl)c2Cl)c1,0.97% (inactive)
25,NC(=O)C1=C[C@H](c2csc3ccccc23)C[C@H](OCc2ccc(CO)cc2)O1,5.45% (inactive)
26,COc1ccc(Nc2ncnc3ccc(Br)cc23)c(OC)c1,-71.5% (active)
